# Results as given in PubChem BioAssay AID1053173 (Broad Institute, 2014).
# The whole screen tested about 1,500 compounds, of which about 390 (26%) were called active. How the calls were made is not given here. Not all results are given here. Measured potencies and affinities stand elsewhere.
# Molecular target: Histone-lysine N-methyltransferase NSD2 (Homo sapiens) (UniProt O96028)
# Experiment: blockers of NSD2 H4 peptide methylation – biochemical, AlphaScreen, cherry-picked samples, dose response (AID 1053173)
# Settings: 120 min; series mostly up to 10 µM
# Histone-lysine N-methyltransferase NSD2 (Homo sapiens), sequence (O96028 whole entry, looked up): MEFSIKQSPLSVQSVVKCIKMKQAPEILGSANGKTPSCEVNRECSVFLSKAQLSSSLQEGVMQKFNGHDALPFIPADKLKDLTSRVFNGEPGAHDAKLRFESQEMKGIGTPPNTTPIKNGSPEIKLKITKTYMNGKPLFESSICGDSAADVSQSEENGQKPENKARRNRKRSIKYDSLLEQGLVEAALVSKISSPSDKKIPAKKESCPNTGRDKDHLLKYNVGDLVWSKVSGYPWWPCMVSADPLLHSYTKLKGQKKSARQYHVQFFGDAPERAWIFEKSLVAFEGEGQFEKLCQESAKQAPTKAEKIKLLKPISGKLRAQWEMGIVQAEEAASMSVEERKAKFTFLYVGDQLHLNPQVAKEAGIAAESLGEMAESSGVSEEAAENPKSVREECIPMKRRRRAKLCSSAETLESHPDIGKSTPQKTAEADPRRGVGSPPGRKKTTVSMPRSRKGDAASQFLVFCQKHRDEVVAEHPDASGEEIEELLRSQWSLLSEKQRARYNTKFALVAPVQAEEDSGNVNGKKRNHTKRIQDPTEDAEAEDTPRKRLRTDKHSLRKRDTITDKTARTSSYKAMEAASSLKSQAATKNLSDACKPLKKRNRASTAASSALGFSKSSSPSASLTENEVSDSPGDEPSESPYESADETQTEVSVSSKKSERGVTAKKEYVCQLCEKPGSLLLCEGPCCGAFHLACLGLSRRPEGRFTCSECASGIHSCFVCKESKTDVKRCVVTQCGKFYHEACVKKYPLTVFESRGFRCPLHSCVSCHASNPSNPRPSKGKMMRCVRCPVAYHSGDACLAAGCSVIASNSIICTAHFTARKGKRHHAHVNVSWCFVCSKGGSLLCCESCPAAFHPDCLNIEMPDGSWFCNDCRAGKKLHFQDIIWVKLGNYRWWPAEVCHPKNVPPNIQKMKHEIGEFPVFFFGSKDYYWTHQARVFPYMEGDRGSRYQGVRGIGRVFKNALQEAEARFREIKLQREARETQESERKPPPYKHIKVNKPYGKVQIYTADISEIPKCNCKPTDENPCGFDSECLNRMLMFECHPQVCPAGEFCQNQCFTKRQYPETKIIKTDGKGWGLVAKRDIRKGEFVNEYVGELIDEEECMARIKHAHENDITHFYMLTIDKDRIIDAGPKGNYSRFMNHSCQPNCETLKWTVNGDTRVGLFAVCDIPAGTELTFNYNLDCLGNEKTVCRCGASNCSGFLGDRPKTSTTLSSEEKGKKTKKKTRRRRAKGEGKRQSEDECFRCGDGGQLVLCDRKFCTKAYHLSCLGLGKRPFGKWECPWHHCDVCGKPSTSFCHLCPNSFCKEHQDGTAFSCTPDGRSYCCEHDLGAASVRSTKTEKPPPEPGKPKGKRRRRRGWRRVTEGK
row,SMILES,outcome
1,N=c1c(C(=O)NCc2ccco2)cc2c(=O)n3ccccc3nc2n1C1CCCC1,inactive
2,COc1cccc(CN2CCC(Oc3ccc(C(=O)N4CCCCC4)cc3)CC2)c1O,inactive
3,Cc1ccc(NC(=O)CN(C)CCOc2ccccc2)c([N+](=O)[O-])c1,inactive
4,CN1CCN(/N=C/c2nc(-c3ccccc3Cl)n3ccccc23)CC1,inactive
5,Cn1c(SCc2ccccc2C#N)nc2ccccc2c1=O,inactive
6,COc1cn(-c2ccccc2)nc1C(=O)NCc1ccccc1,inactive
7,C=CCSc1nnc(-c2ccc(Cl)cc2Cl)o1,inactive
8,CCOC(=O)C1=CN(c2cccc(F)c2)C=C(C(=O)OCC)C1c1cc(OC)c(O)c([N+](=O)[O-])c1,inactive
9,CCC1CC(CSc2ncn[nH]2)OC1=O (stereo not drawn),inactive
10,COc1ccccc1CNC(=O)C(NC(=O)Nc1ccccc1)C(C)C (stereo not drawn),inactive
11,CC(C)(C)/C=N/NC(=O)CNC(=O)c1ccc2c(c1)OCCO2,inactive
12,CS(=O)(=O)N(CC(=O)NCc1ccco1)c1ccc2c(c1)OCO2,inactive
13,COc1cc(NC(=O)COC(=O)CNC(=O)c2ccc(C)cc2)c(C)cc1[N+](=O)[O-],inactive
14,Fc1ccc(NC(=S)Nc2ccc3nccnc3c2)cc1,inactive
15,Cc1ccc(NC(=S)Nc2cccc3cnccc23)cc1,inactive
16,CCOc1ccc(NC(=S)N2CCC(NC(=O)C3CCCCC3)CC2)cc1,inactive
17,CCc1ccc(NC(=S)Nc2cccc3cnccc23)cc1,inactive
18,S=C(Nc1ccc2nsnc2c1)N1CCCC1,inactive
19,COc1cc(/C=N/N2CCN(C3c4ccccc4-c4ccccc43)CC2)cc(OC)c1OC,inactive
20,Cc1ccc(CSc2nc3c(c(=O)[nH]2)C(c2ccncc2)C2=C(CCCC2=O)N3)cc1 (stereo not drawn),inactive
21,CC(=O)c1cccc(NC(=O)c2csc(-n3nc(C)cc3C(F)(F)F)n2)c1,inactive
22,CCCC(C(=O)NC(C)(C)C)N(CC1CCCO1)C(=O)CNS(=O)(=O)c1ccc(F)cc1 (stereo not drawn),inactive

row,SMILES,outcome
1,CC(=O)Nc1ccc(SCCC2CCCCN2C)cc1 (stereo not drawn),inactive
2,CCOc1ccc(-n2cnc3sc4c(c3c2=O)CCCC4)cc1,inactive
3,C[N+](C)(C)CCC(=O)N1C/C(=C/c2ccccc2)C(=O)/C(=C\c2ccccc2)C1,inactive
4,O=C(CN1C(=O)c2ccc([N+](=O)[O-])cc2C1=O)Nc1nnc(C2CC2)s1,inactive
5,Cc1ccc(NC(=O)c2cc([N+](=O)[O-])ccc2NCc2cccnc2)cc1Cl,inactive
6,CC(=O)N1CCc2cc(Br)cc(S(=O)(=O)NCCCN(C)Cc3ccccc3)c21,inactive
7,CN1CCC(=NNC(=O)c2cn(-c3ccccc3)nc2-c2ccccc2)CC1,inactive
8,Cc1ccccc1-c1noc(C23CC4CC(CC(C4)C2)C3)n1,inactive
9,CCOC(=O)C1CCCN(C(=O)c2ccc(OC(C)=O)cc2)C1 (stereo not drawn),inactive
10,Cc1nnc(Sc2cc(NCCO)c([N+](=O)[O-])c3nonc23)s1,inactive
11,CC(C)CNC(=O)c1cnn2c(C(F)(F)F)cc(C(F)(F)F)nc12,inactive
12,Nc1c(Br)cc(Br)c2c1[nH]c(=O)c1ccccc12,inactive
13,CCOc1cc(N2CCOCC2)c(OCC)cc1NC(=O)c1cnccn1,inactive
14,COc1cc(/C=N/n2c(C)nnc2C)cc(OC)c1OC,inactive
15,O=C(c1ccccc1OCc1ccccc1Br)N1CCN(c2ncccn2)CC1,inactive
16,CSc1nnc(-c2ccco2)c(-c2ccco2)n1,inactive
17,N#Cc1ccc(-c2ccco2)nc1SCc1ccccc1,inactive
18,CCOC(=O)CC(NS(=O)(=O)c1ccc2[nH]cc(C(=O)O)c(=O)c2c1)c1ccc(OCC)c(OC)c1 (stereo not drawn),inactive
19,O=C(/C=C/c1ccc(OCCCF)cc1)N1CCN(Cc2ccccc2)CC1,inactive
20,CN1C(=O)C(=O)/C(=C(/O)c2ccccc2)C1c1ccccc1 (stereo not drawn),inactive
21,CCn1c(SC(=O)NC2CCCCC2)nnc1-c1cccs1,inactive
22,Cc1cc(C)c(NC(=O)C2CC(=O)N(c3ccc4c(c3)OCCO4)C2)c(C)c1 (stereo not drawn),inactive

row,SMILES,outcome
1,C/[N+]([O-])=C1\Cc2ccccc2C1=O,inactive
2,Cc1cc(C)nc(N2CCC(C(=O)N(C)CCc3ccccc3)CC2)n1,inactive
3,O=C(CN(C(=O)c1csnn1)c1cccc2ccccc12)NCc1ccccc1,inactive
4,Cc1cc(C(=O)COC(=O)c2n[nH]c3ccccc23)c(C)n1C,inactive
5,O=C(NCCCn1ccnc1)C1CCN(S(=O)(=O)c2ccc(F)cc2)CC1,inactive
6,CC(=O)Nc1ccc(S(=O)(=O)NCCSCc2ccc(Cl)cc2Cl)cc1,inactive
7,CC(C)NCC#CCOc1ccc(Cl)cc1,inactive
8,COC(=O)c1ccc(-n2nnnc2SCC(=O)NCc2cccc(C(=O)O)c2)cc1,inactive
9,O=C(NCc1ccco1)c1scc2c1OCCO2,inactive
10,CC(C)(C)NC(=O)C(c1ccco1)N(C(=O)Cn1nnc(-c2ccc(F)cc2)n1)c1ccccc1F (stereo not drawn),inactive
11,O=C(c1ccccc1)c1cc2ccccc2oc1=O,inactive
12,Cc1cc(=O)oc(C)c1C(=O)OCC(=O)c1ccccc1,inactive
13,COc1ccc(N2CCOCC2)c(NC(=O)c2ccc3c(c2)OCO3)c1,inactive
14,CCC1Cc2c(nc(N)c3c(N)nc(N4CCOCC4)c(C#N)c23)O1 (stereo not drawn),inactive
15,CCOc1cc2c(C#N)c(N3CCOCC3)nc(N)c2c(N)n1,inactive
16,CC(C)n1c(NCc2nc3ccccc3n2C)nc2ccccc21,inactive
17,CCc1ccc(N2C(=O)C3C(C2=O)N2CCCN2C3c2ccccc2)cc1 (stereo not drawn),inactive
18,COc1cc(/C=C2\C(=O)ON=C2c2ccccc2)cc(Cl)c1O,inactive
19,O=C1C(=Cc2ccco2)CCC1=Cc1ccco1,inactive
20,COc1ccc(CNC(=O)CCCN2C(=O)NC3(CCCC3)C2=O)cc1,inactive
21,COc1ccc(NC(=O)Cn2nnc(C(=O)NCCc3ccc(OC)c(OC)c3)c2N)cc1,inactive
22,Cc1ccc(S(=O)(=O)N2CCCCC2CCNC(=O)C(=O)Nc2ccccc2F)cc1 (stereo not drawn),inactive

row,SMILES,outcome
1,CC(=O)N(C)c1ccc(N=Nc2c(C)[nH]n(C(N)=S)c2=O)cc1,inactive
2,NS(=O)(=O)c1ccc(N/N=C/c2ccncc2)cc1,inactive
3,COC(=O)[C@H](Cc1ccccc1)NC(=O)Nc1ccc(S(N)(=O)=O)cc1,inactive
4,CCCCNC1=CC(=O)C(=O)c2ccccc21,inactive
5,O=C(CSc1nc(SCC(=O)NCc2ccccc2)n(-c2ccccc2)n1)NCc1ccccc1,inactive
6,COc1ccc(C(=O)Nc2c3c(nn2-c2ccc(Cl)cc2)CS(=O)(=O)C3)cc1,inactive
7,CC(=O)N1C2CCCCC2S[C@H]2CCCCC21 (stereo partly drawn),inactive
8,O=C(NCc1ccco1)Nc1cccc([N+](=O)[O-])c1,inactive
9,CCCCc1nc2cc(C(=O)N3CCC(O)CC3)ccc2o1,inactive
10,O=C(NC(c1ccc(Cl)cc1)c1cc(Cl)c2cccnc2c1O)c1cccnc1 (stereo not drawn),inactive
11,CCCn1c(C)nc2c(c1=O)c1nc3ccccc3nc1n2-c1ccccc1,inactive
12,Cn1c(=O)c(-c2ccccc2)nc2ccccc21,inactive
13,CC(=O)Nc1ccc(N(C(=O)CNC(=O)c2ccco2)C(C(=O)NCC2CCCO2)c2ccccc2)cc1 (stereo not drawn),inactive
14,CCN(CC)S(=O)(=O)c1cccc(-c2nnc(SCCCC(=O)c3ccc(F)cc3)o2)c1,inactive
15,Cc1[nH]n(-c2ccccc2)c(=O)c1N=Nc1ccccc1C(=O)N1CCCCC1,inactive
16,CC1(C)Cc2c(c(-c3ccco3)[nH]c(=O)c2C#N)CS1,inactive
17,CCc1ccc(-c2cc(C)no2)cc1S(=O)(=O)N1CCN(c2ccc(F)cc2)CC1,inactive
18,COc1ccc(NC(=O)CC2C(=O)NCCN2C(=O)c2ccc(N(C)C)cc2)cc1 (stereo not drawn),inactive
19,Cc1cc(NC(=O)CSc2nc3ccccc3cc2C#N)no1,inactive
20,O=C(Nc1ccc(O)cc1)C1CC=CCC1 (stereo not drawn),inactive
21,CC1CN(Cc2nc3c(c(=O)n(C)c(=O)n3C)n2CCCc2ccccc2)CC(C)O1 (stereo not drawn),inactive
22,O=C(OCc1cccc2ccccc12)C1CC(=O)N(c2ccccc2)C1 (stereo not drawn),inactive

row,SMILES,outcome
1,COc1cccc2c1N1C(=O)c3c(C(=O)O)cccc3C1CC2(C)C (stereo not drawn),inactive
2,COc1ccc(C2C(C(=O)c3ccco3)=C(O)C(=O)N2CC2CCCO2)cc1OC (stereo not drawn),inactive
3,CCOC(=O)c1c(NC(=O)COC)sc2c1CCCC2,inactive
4,CCN(C(=S)Nc1ccc(C(C)=O)cc1)C1CCCCC1,inactive
5,CC1CN(Cc2cc(=O)n3ccsc3n2)CC(C)O1 (stereo not drawn),inactive
6,COCCn1c(N)c(N(Cc2ccccc2)C(=O)c2cc(=O)[nH]c3ccccc23)c(=O)[nH]c1=O,inactive
7,CC(C)CN(C(=O)COC(=O)c1ccc([N+](=O)[O-])s1)c1c(N)n(Cc2ccccc2)c(=O)[nH]c1=O,inactive
8,CCn1c(SCC(=O)N2CCCCC2)nc2c1c(=O)n(C)c(=O)n2C,inactive
9,CCOC(=O)C1=C(C)N(C)C(=S)NC1c1ccccc1Cl (stereo not drawn),inactive
10,COc1cc(/C=C2\SC(N)=NC2=O)cc(Cl)c1O,inactive
11,O=C(CCc1nnc(-c2ccccc2)o1)NCc1cc(F)ccc1F,inactive
12,CCNC(=O)C1CCCN(C(=O)c2ccccc2OC(F)(F)F)CC1 (stereo not drawn),inactive
13,Cc1ccc(S(=O)(=O)c2ccc(Cl)cc2)cc1S(=O)(=O)N1CCOCC1,inactive
14,COc1ccc(NS(=O)(=O)c2cc(NC(=O)COc3ccccc3)ccc2N2CCOCC2)cc1,inactive
15,Cc1ccccc1N1CC(C(=O)Nc2ccc(S(=O)(=O)N3CCOCC3)cc2)CC1=O (stereo not drawn),inactive
16,O=C(CN1CCOCCOCCN(CC(=O)Nc2ccccc2)CCOCC1)Nc1ccccc1,inactive
17,Cc1ccc(/C=N/NC(=O)c2cc3ccccc3cc2O)o1,inactive
18,CCN(Cc1ccccc1)Cc1c(C)[nH]c2c(C)c(C)ccc2c1=O,inactive
19,CCCc1cc(=O)n(-c2nc3ccccc3s2)[nH]1,inactive
20,CC1(C)Cc2c(c(-c3ccco3)[nH]c(=O)c2C#N)CO1,inactive
